The full list was thinned out, with hits kept by preference.
RE007 growth inh = less growth of the S. pombe RE007 Vpr strain. S. pombe RE007 Vpr strain, BacTiter-Glo ATP luminescence, 24 h. Potency, µM (highest dose often 92.2 µM), without a hit: top-dose activity change, negative = less growth, actives largely listed as inhibitors. hit rate 0.21% among 360,000. AID 651644; active = well fitted falling curve with a large enough effect; inconclusive = small, poorly fitted or top-dose-only effect; inactive = no such curve, though single readings can be large or run the other way; also: potency is read from the fitted curve at half-maximal effect; % is scaled to controls: 0 for no effect and ±100 for the full control effect; nearly all actives have a fitted effect of over 50% in size
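Fission yeast strain RE007, carrying one chromosomally integrated HIV-1 vpr copy, was seeded at OD 0.01 in PMG+AL medium with 23 nL pinned compound. After 24 h at 30 °C and 99% humidity, viability was read by BacTiter-Glo luminescence.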
Shiga inhibitor = Shiga toxin inhibition; Vero cells, Shiga toxin protein synthesis inhibition reporter; inhibition, % at 38.7 µM; hit rate 9.2% among 290,000; in the data active = inhibition mostly above about 28%, no sharp cut-off; inactive = mostly below about 43%; also: 0% is about no effect
TbPYK inhibitor = T. brucei pyruvate kinase inhibition | Q57TT1 | TbPYK enzyme, Kinase-Glo Plus ATP luminescence, 45 min | Potency, µM (series often up to 76.8 µM), inactives show at the top dose activity, negative = inhibition, actives largely listed as inhibitors | hit rate 0.12% among 410,000 | AID 624173; also: potency is read from the fitted curve at half-maximal effect; % is scaled to controls: 0 for no effect and ±100 for the full control effect; nearly all actives have a fitted effect of over 50% in size
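Quantitative HTS: titrated library compounds versus trypanosomal pyruvate kinase in TEA buffer (pH 7.2) containing KCl, MgCl2, BSA and Tween-20. Reactions were initiated with ADP, 130 uM final. Kinase-Glo Plus luminescence was read after 45 min at RT.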
LmPK inhibitor = inhibitors of Leishmania mexicana pyruvate kinase | Q27686 | AID 1721 | purified LmPK, Kinase-Glo ATP luminescence, 1 h | hit rate 0.37% among 290,000 | Potency, µM (top dose mostly 57.5 µM), for the others: at the highest dose activity change, negative = inhibition, actives largely listed as inhibitors; also: potency is read from the fitted curve at half-maximal effect; % is scaled to controls: 0 for no effect and ±100 for the full control effect
Target sequence (Q27686 whole entry, looked up): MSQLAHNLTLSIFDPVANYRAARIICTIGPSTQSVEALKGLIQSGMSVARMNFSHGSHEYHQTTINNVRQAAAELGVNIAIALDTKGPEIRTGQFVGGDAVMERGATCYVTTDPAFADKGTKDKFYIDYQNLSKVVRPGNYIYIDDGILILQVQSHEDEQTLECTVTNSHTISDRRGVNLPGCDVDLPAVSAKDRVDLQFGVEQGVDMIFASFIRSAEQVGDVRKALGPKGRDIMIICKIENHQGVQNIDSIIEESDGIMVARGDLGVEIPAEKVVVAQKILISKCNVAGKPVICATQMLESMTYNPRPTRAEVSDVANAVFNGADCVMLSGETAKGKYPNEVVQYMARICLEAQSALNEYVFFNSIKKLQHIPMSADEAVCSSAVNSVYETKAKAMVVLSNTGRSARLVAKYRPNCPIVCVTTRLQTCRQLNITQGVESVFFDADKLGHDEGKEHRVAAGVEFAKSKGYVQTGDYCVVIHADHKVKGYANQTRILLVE
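Screened at intermediate enzyme activity to detect both inhibitors and activators: LmPK at 0.1 nM, with a 0.5 nM enzyme column as activation reference. PEP 0.5 mM, ADP 0.1 mM; ATP detected by luminescence after 1 h.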
Cycloheximide cs = counter-screen hit for Shiga toxin inhibitors, cycloheximide; cell reporter, cycloheximide protein synthesis inhibition counterscreen; max response, %; hit rate 12% among 300,000; in the data active = max response mostly above about 13%, no sharp cut-off; inactive = mostly below about 14%; also: read at 38.3 µM for the half of the compounds with a filed dose; 0% is about no effect
Giardia FBPA inh-1 = blocks Giardia fructose-bisphosphate aldolase activity | purified Giardia FBPA | hit rate 0.71% among 290,000 | Potency, µM (highest dose often 59.6 µM), inactives show at the top dose activity, negative = inhibition, actives largely listed as inhibitors; also: potency is read from the fitted curve at half-maximal effect; % is scaled to controls: 0 for no effect and ±100 for the full control effect; nearly all actives have a fitted effect of over 55% in size
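Giardia FBPA (40 nM reagent) was preincubated 10 min at RT with compound (up to 57.5 uM final), then substrate plus GAPDH/TPI/NAD/arsenate coupling system with diaphorase/resazurin was added; resorufin fluorescence (525/598 nm) was read after 20 min.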
Giardia growth = Giardia lamblia growth inhibition; Potency, µM (titrated, usually from 57.5 µM), inactives show at the top dose activity change, negative = inhibition, hits mostly inhibitors; hit rate 5% among 1,500; shares compounds with Giardia FBPA inh-1; Giardia lamblia trophozoite growth inhibition;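 also: potency is read from the fitted curve at half-maximal effect; trophozoites exposed to compound for 48 h at 37 °C; % is scaled to controls: 0 for no effect and ±100 for the full control effect; nearly all actives have a fitted effect of over 70% in size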
Mammal cell tox = mammalian cytotoxicity of Giardia aldolase inhibitor hits | shares compounds with Giardia FBPA inh-1 | mammalian cell viability counter-screen, qHTS | Potency, µM (highest dose often 57.5 µM), for inactives: top-dose viability change, negative = toxicity, actives largely listed as inhibitors | hit rate 4% among 1,500 | AID 2786;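 also: Chinese hamster ovary cells used as mammalian cytotoxicity surrogate; viability measured as cellular ATP by luminescence; potency is read from the fitted curve at half-maximal effect; compound exposure lasted 48 h before reading; % is scaled to controls: 0 for no effect and ±100 for the full control effect; nearly all actives have a fitted effect of over 60% in size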
Giardia FBPA inh-2 = confirmation of Giardia fructose-bisphosphate aldolase inhibitors | shares compounds with Giardia FBPA inh-1 | purified Giardia aldolase enzyme activity, qHTS | Potency, µM (series often up to 57.5 µM), without a hit: top-dose activity change, negative = inhibition, actives largely listed as inhibitors | hit rate 5% among 1,500 | AID 2787; also: potency is read from the fitted curve at half-maximal effect; % is scaled to controls: 0 for no effect and ±100 for the full control effect; nearly all actives have a fitted effect of over 45% in size
Rabbit FBPA inh = rabbit FBP aldolase inhibition by Giardia aldolase hits. AID 2794. Potency, µM (highest dose often 57.5 µM), for inactives: top-dose activity, negative = inhibition, hits mostly inhibitors. Rabbit muscle FBPA enzyme inhibition, selectivity counter-screen. hit rate 4% among 1,500. shares compounds with Giardia FBPA inh-1; also: potency is read from the fitted curve at half-maximal effect; % is scaled to controls: 0 for no effect and ±100 for the full control effect; nearly all actives have a fitted effect of over 60% in size
Target sequence (P00883 whole entry, looked up): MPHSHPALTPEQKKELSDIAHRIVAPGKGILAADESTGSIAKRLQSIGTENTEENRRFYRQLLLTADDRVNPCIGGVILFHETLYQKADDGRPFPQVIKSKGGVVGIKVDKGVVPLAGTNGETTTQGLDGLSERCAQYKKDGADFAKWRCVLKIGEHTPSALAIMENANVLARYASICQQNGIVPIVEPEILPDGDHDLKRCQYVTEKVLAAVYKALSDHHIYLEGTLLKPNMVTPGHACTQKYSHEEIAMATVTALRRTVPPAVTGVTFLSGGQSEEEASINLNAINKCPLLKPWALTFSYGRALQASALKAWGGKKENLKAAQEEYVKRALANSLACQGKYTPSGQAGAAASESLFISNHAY
GAPDH coupling = counter-screen for Giardia aldolase inhibitors: GAPDH coupling enzyme; shares compounds with Giardia FBPA inh-1; GAPDH coupling enzyme counterscreen, biochemical, qHTS; Potency, µM (doses to about 57.5 µM), for the others: at the highest dose activity change, negative = inhibition, hits mostly inhibitors; hit rate 6% among 1,500; AID 2795; also: potency is read from the fitted curve at half-maximal effect; % is scaled to controls: 0 for no effect and ±100 for the full control effect; nearly all actives have a fitted effect of over 55% in size
Active calls of the source: *; ? = inconclusive; . = no result given; ! = a repeat was not active; [ ] = dose if it differs, or a comment. Unless noted, calls follow the shape of the dose curve; as a rule, active = well fitted curve in the direction sought with a large enough effect; inconclusive = small, poorly fitted or top-dose-only effect, or another doubt; inactive = no such curve, though single readings can be large; an effect the other way counts as inactive or inconclusive.

SMILES	RE007 growth inh	Shiga inhibitor	TbPYK inhibitor	LmPK inhibitor	Cycloheximide cs	Giardia FBPA inh-1	Giardia growth	Mammal cell tox	Giardia FBPA inh-2	Rabbit FBPA inh	GAPDH coupling
O=C1CSC(=S)N1c1ccc(F)cc1	.	-12	.	1%	-1	6%	.	.	.	.	.
COc1cccc(COC(=O)c2ccc(-c3nnn(Cc4cccc(OC)c4)n3)cc2)c1	.	.	-1%	.	.	.	.	.	.	.	.
COc1ccc(OC)c(CN2C(=O)CSCC2(C)C(=O)NC(C)C)c1 (configuration not stated)	0%	.	.	.	.	.	.	.	.	.	.
CCOc1ccc(N=C2NC(=O)S/C2=C\c2ccc(Cl)cc2)cc1	-4%	13	-2%	-2%	1	9%	.	.	.	.	.
Cc1cccc(-c2noc(CCC(=O)NCc3ccco3)n2)c1	-2%	17	3%	3%	7	4%	.	.	.	.	.
O=C(c1ccc2c(c1)N(Cc1ccccc1F)C(=O)c1ccccc1S2=O)N1CCC(Cc2ccccc2)CC1 (configuration not stated)	.	.	-1%	.	.	.	.	.	.	.	.
Cc1cccc(CNc2cc(-c3c(C)noc3C)ncn2)c1	.	.	.	.	.	4%	.	.	.	.	.
O=c1cc(-c2ccc(O)cc2)oc2c(O)c(O)c(O)c(O)c12	5%	2	-28%	-16%	-1	6.3µM*	-8%[38.3 µM]	-10%	21µM*	18µM*	?
CC1=Nc2cc(C(=O)NCCc3ccc(Cl)cc3)ccc2Sc2ccc(C)cc21	.	.	-4%	.	.	.	.	.	.	.	.
CCN(CC)Cc1c(O)ccc2c(=O)c(-c3ccccc3OC)coc12	-2%	.	1%	8%	-2	3%	.	.	.	.	.
CCN(CC)S(=O)(=O)c1ccc(C(=O)Nc2nnc(CSC)o2)cc1	-3%	-2	6%	2%	-3	16µM*	18µM*	-5%	6%	10%	7%
CCN(CCNCC(O)COCc1ccc(Cl)cc1)c1cccc(C)c1 (configuration not stated)	-5%	-7	-4%	-1%	-3	22µM*	-8%	-13%	0%	1%	10%
C/C(COc1ccccc1)=N\NC(=O)c1nnn(-c2nonc2N)c1CSc1ccc(C)cc1	4%	.	-2%	.	.	.	.	.	.	.	.
C/C=C/c1cccc(-c2nc(C(=O)NC3CCC3)cc3c2[C@@H](CCO)N(S(=O)C(C)(C)C)C3)c1 (some centres not stated)	4%	.	-18%	.	.	.	.	.	.	.	.
O=C(Nc1nnc(C2=COCCO2)o1)c1ccc(Cc2ccccc2)cc1	4%	-11	7%	0%	-2	18µM*	?	-3%	2%	8%	-3%
C=CCn1c(-c2ccoc2)n[nH]c1=S	9%	-18	?	-23%	-5	2.5µM*	?	-4%	-1%	4%	0%
O=C(O)CNC(=O)CC1S/C(=N/N=C2\CSC(=O)N2)NC1=O (configuration not stated)	10%	-9	-2%	27%	-4	5.6µM*	13%[38.3 µM]	4%	-10%	8%	-8%
O=C(N=C1SC2CS(=O)(=O)CC2N1Cc1ccccc1)C1CC1 (configuration not stated)	5%	.	-4%	.	.	.	.	.	.	.	.
CN(C)CCOC(=O)NCC12CC3CC(CC(C3)C1)C2	1%	-8	-4%	-11%	6	5%	.	.	.	.	.
Cc1ccc(C2(C)NC(=O)N(CC(=O)Nc3ccccc3C(=O)NC3CCCC3)C2=O)cc1 (configuration not stated)	11%	.	-1%	.	.	.	.	.	.	.	.
CCOc1ccc(N(CC(=O)Nc2ccc(OC)cc2)C2=NC3CS(=O)(=O)CC3S2)cc1 (configuration not stated)	-7%	-5	3%	-1%	-1	13µM*	-12%	-14%	3%	6%	10%
COc1cc(C(=O)NC(=S)N2CCCCCC2)cc(OC)c1OC	-21%	25	-7%	1%	1	16µM*	?	-6%	-3%	3%	10%
COc1cc(OCc2ccccc2)c(CC(=O)O)c([N+](=O)[O-])c1	-11%	.	-14%	.	.	.	.	.	.	.	.
Cc1c(N=Nc2c(O)n(-c3ccc(Br)cc3)c(=O)[nH]c2=O)c(=O)n(-c2ccccc2)n1C	2%	-15	-3%	0%	-2	16µM*	?	10%	9%	0%	-6%
O=C(Nc1cccc(-n2cnnn2)c1)c1cccs1	-10%	-6	-3%	-2%	1	-6%	.	.	.	.	.
SMILES	RE007 growth inh	Shiga inhibitor	TbPYK inhibitor	LmPK inhibitor	Cycloheximide cs	Giardia FBPA inh-1	Giardia growth	Mammal cell tox	Giardia FBPA inh-2	Rabbit FBPA inh	GAPDH coupling
COc1ccc(C(=O)c2ccccc2C(=O)c2ccccc2)cc1	-8%	.	-2%	.	.	.	.	.	.	.	.
C=CCn1c(-c2ccncc2)n[nH]c1=S	-6%	-2	?	-3%	-2	2.5µM*	-12%	-13%	6%	4%	15%
O=c1c(-c2cc(F)cc(F)c2)nc2cnc(N3CCNCC3)nc2n1CCc1ccccc1	.	.	-4%	.	.	-1%	.	.	.	.	.
COc1ccc(CN2CCNCC2)c(OC)c1OC	-5%[18.4 µM]	-8	-12%	0%	-2	22µM*!	-4%[10.4 µM]	4%	-1%	1%	19%
CCC(=O)Nc1sc2c(c1C(=O)OC)CCN(Cc1ccccc1)C2	-3%	-3	4%	1%	-1	13µM*	-4%	-21%	-6%	1%	-22%
CCc1nc(C)ccc1OCC(=O)NCCCN(C)C	-7%	17	27%	-18%	7	13µM*	13%[10.4 µM]	-1%	-1%	6%	-15%
CSC1=NS(=O)(=O)c2c(C)nn(C)c2S1	-6%	2	2.5µM*	29%	0	16µM*	30%	9%	-3%	40µM*	?
CCOc1cc(C(=O)N2CC(=O)Nc3ccc(F)cc3C2c2ccccc2)cc(OCC)c1OCC (configuration not stated)	.	.	4%	.	.	.	.	.	.	.	.
CC(C(=O)NC1C(=O)N2C(C(=O)O)=C(CSc3nnnn3C)CSC12)n1cc(Cl)cn1 (configuration not stated)	3%	-6	-6%	16%	-1	18µM*	13%[10.4 µM]	-4%	1%	2%	2%
O=C(Nc1cc(Cl)ccc1C(=O)O)c1ccc(CN2C(=O)c3ccccc3C2=O)cc1	18%	.	-1%	.	.	.	.	.	.	.	.
O=c1cc(CN2CCN(Cc3ccccc3)CC2)c2ccc(O)c(O)c2o1	3%	8	6%	-2%	-3	18µM*	-28%	-28%	?	?	-24%
COC(=O)c1sccc1NC(=O)Nc1ccc(F)cc1F	-18%	-8	-11%	-10%	10	-6%	.	.	.	.	.
COc1ccccc1CNc1cc(-c2cccc(NS(C)(=O)=O)c2)ncn1	.	.	.	.	.	-9%	.	.	.	.	.

Screening data as filed in PubChem BioAssay.
